From paper PMC5700166

What was measured:
[1] = molecular target: T1, GST-Nv-NF-kB (Ser allele) (Nematostella vectensis, UniProt A7UNT2 2-411); test: protein-binding microarray (PBM); PBM: ~300 nM protein, 6 mM HEPES pH 7.8, 80 mM KCl, 0.5 mM EDTA, 0.5 mM EGTA, 6% glycerol, 35 ng/ul poly-dIdC, 1% milk, 1 h, room temperature; Ap Aiptasia and Nv Nematostella (sea anemones) / Co Capsaspora / Aq Amphimedon (sponge) / Dm Drosophila / Hu human; RHD is the Rel homology domain; high values mean tight binding; conditions: dsDNA, one strand shown
T1 sequence: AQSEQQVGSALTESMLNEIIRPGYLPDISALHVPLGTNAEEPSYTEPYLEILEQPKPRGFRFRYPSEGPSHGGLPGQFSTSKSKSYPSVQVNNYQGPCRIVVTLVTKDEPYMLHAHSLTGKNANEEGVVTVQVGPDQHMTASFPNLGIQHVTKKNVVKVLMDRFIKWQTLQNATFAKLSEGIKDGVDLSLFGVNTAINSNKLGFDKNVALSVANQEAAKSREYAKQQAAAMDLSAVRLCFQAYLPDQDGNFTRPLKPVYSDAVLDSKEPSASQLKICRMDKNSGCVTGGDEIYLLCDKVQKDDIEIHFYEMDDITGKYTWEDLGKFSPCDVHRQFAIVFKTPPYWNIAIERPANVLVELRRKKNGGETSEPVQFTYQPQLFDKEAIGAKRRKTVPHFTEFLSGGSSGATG

GST-Hu-p50 = GST-Hu-p50 (Homo sapiens, UniProt P19838 7-356); test: as above; conditions: dsDNA, one strand shown
Chain of GST-Hu-p50 (P19838 7-356): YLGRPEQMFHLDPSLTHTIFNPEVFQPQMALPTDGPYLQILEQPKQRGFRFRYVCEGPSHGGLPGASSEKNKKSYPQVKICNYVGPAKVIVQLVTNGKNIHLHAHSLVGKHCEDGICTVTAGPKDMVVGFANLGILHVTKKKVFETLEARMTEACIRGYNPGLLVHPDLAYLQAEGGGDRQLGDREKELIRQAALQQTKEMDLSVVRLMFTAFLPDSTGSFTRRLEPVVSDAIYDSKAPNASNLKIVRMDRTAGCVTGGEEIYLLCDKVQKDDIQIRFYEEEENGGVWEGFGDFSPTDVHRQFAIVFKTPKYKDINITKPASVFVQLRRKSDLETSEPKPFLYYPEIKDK

Row | Sequence | binding signal [1] | binding signal (GST-Hu-p50)
1 | CCGATTAACATCAGGGACAACCCTGATGTTAATCGGGTCTTGATTCGCTTGACGCTGCTG | 3.39 z-score | 2.91 z-score
2 | CCGATTAACATCAATATACCCCCTGATGTTAATCGGGTCTTGATTCGCTTGACGCTGCTG | 5.46 z-score | 4.42 z-score
3 | CCGATTAACATCACGGGAACCCCTGATGTTAATCGGGTCTTGATTCGCTTGACGCTGCTG | 2.26 z-score | 3.43 z-score
4 | CCGATTAACATCAGGGAATTAAATGATGTTAATCGGGTCTTGATTCGCTTGACGCTGCTG | 3.98 z-score | 2.43 z-score
5 | CCGATTAACATCAAAATTCCCGGTGATGTTAATCGGGTCTTGATTCGCTTGACGCTGCTG | 6.06 z-score | 4.89 z-score
6 | CCGATTAACATCAGAGTCCCCCCTGATGTTAATCGGGTCTTGATTCGCTTGACGCTGCTG | 5.12 z-score | 5.06 z-score
7 | CCGATTAACATCACGTATTTCCCTGATGTTAATCGGGTCTTGATTCGCTTGACGCTGCTG | 4.49 z-score | 3.02 z-score
8 | CCGATTAACATCAAACAACCCCCTGATGTTAATCGGGTCTTGATTCGCTTGACGCTGCTG | 4.83 z-score | 5.05 z-score
9 | CCGATTAACATCAAGAGTTTCCCTGATGTTAATCGGGTCTTGATTCGCTTGACGCTGCTG | 4.9 z-score | 3.64 z-score
10 | CCGATTAACATCAGGGAATGACCTGATGTTAATCGGGTCTTGATTCGCTTGACGCTGCTG | 1.65 z-score | 2.08 z-score
11 | CCGATTAACATCAAAATTCCCATTGATGTTAATCGGGTCTTGATTCGCTTGACGCTGCTG | 5.71 z-score | 4.55 z-score
12 | CCGATTAACATCACGGGACTTCCTGATGTTAATCGGGTCTTGATTCGCTTGACGCTGCTG | 4.98 z-score | 4.6 z-score
13 | CCGATTAACATCAGGAGTCTCCCTGATGTTAATCGGGTCTTGATTCGCTTGACGCTGCTG | 1.4 z-score | 1.4 z-score
14 | CCGATTAACATCAAGGCATTCCCTGATGTTAATCGGGTCTTGATTCGCTTGACGCTGCTG | 2.11 z-score | 1.31 z-score
